FXN GAA850 act: FXN promoter activators, primary screen, cell-based, luciferase luminescence, HEK293 lucGAA850. activation, % at 6 µM. hit rate 0.56% among 360,000. HEK293 lucGAA850 FXN promoter luciferase reporter, 24 h; percent of 10 µM SAHA response;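 active = activation above the average of all compounds screened plus 3 SD, cutoff fixed separately per campaign, cut at about 7.5% in these data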;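 note: 0% = DMSO wells and 100% = 10 µM SAHA wells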
AHR act: AHR activators, primary screen, cell-based, luminescence, luciferase reporter, human; hit rate 2.5% among 320,000; Aryl hydrocarbon receptor (Homo sapiens), P35869; activation, % at 5 µM; AHR-responsive luciferase reporter cells; in the data active = activation above about 47%;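 note: 0% = vehicle wells and 100% = reference agonist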
HSF-1 act: HSF-1 activators, primary screen, NIH3T3-HGL cells, MG132 stress, luminescence, single point; NIH3T3-HGL HSF-1 luciferase reporter, 8 h; 100% = twice DMSO control signal; activation, % at 9 µM; hit rate 1.7% among 300,000;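 active = mean replicate activation of at least 50% with a set share of replicates each reaching 50%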;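 note: 0% = median of the neutral control wells and 100% = twice that signal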
NR0B1 inh: DAX1 (NR0B1) inhibitors, primary screen, cell-based, HEK293, Gal4-DAX1, luciferase luminescence; HEK293 Gal4-DAX1 luciferase reporter; inhibition, % at 6.75 µM; hit rate 0.99% among 340,000;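 active = inhibition above the mean over all tested compounds plus 3 SD, cut at about 4.2% in these data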;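 note: 0% = DAX1-transfected cells with DMSO and 100% = empty-vector control cells with DMSO; inhibition shows as a rise in luminescence from relieved DAX1 repression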
Target sequence (P51843 207-470 limits assumed): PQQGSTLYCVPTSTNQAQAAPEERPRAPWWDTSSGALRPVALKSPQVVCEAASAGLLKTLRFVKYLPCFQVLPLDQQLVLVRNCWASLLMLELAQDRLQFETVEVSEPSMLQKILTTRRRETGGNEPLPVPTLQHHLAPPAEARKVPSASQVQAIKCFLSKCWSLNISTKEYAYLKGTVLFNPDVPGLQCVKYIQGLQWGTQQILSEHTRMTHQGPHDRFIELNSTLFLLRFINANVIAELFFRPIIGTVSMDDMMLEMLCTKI
HSF1 inh: HSF1 inhibitors in luciferase reporter cells, primary screen, cell-based, NIH3T3, luminescence. NIH3T3-HGL HSE-luciferase, MG132-induced, luminescence 8 h; active compounds read low. activity change, negative = inhibition, % at 7.5 µM (by protocol). hit rate 0.77% among 300,000;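 active = more than half of replicate wells show activity change below -50%, luminescence cut by over half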;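 note: luciferase reports HSF-1 transcriptional activity via heat shock element; 0% = median of DMSO wells and -100% = zero luminescence signal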
* hit, by the source's call; · = no result shown. In the library only some 5.4% were active in any assay of this set; here they are far more common.

SMILES | FXN GAA850 act | AHR act | HSF-1 act | NR0B1 inh | HSF1 inh
CN(c1ccccc1)S(=O)(=O)c1ccc(C(=O)NNC(=O)c2ccccc2F)cc1 | -1 | 0 | · | 2 | ·
Cc1ccc(OCc2nc(-c3ccccc3)no2)cc1 | 7 | 4 | 29 | 4.8* | 31
CCCS(=O)(=O)n1nc(-c2ccc(OC)cc2)cc1N | 0 | 25 | 6 | 0 | 4
O=C(NCc1nnc(SCc2ccccc2)n1-c1ccccc1)C12CC3CC(CC(C3)C1)C2 | 1 | 3 | 90* | 0 | 35
COc1cc(OC)c(OC)cc1/C=C/c1cc(C(=O)O)c2ccccc2n1 | 4 | 2 | -1 | 1 | -6
Cc1occc1C(=O)N/N=C/c1ccc2c(c1)OCO2 | 1 | 40 | 34 | -1 | 25
CCC(C)NC(=O)C1(O)c2cc(Br)ccc2NC(=O)N1c1cccc(OC)c1 (stereo not given) | 2 | 3 | -6 | -1 | -6
CCOC(=O)Cc1nc2cc(Cl)ccc2o1 | 3 | 2 | 0 | -1 | 0
O=C(Nc1ccc2c(c1)OCO2)c1cccc(S(=O)(=O)N2CCCC2)c1 | -2 | 107* | 8 | 0 | 9
O=C(CSc1nnc2c3ccccc3c3ccccc3c2n1)Nc1ccccc1 | · | 47* | 8 | · | 8
COc1cc(C(=O)Nc2ccc(S(=O)(=O)N(C)c3ccccc3)cc2)cc(OC)c1OC | -1 | 18 | 102* | -1 | 49
Cc1cccc(NC(=O)c2cnc3sccn3c2=O)c1C | 3 | · | 25 | · | 23
COc1ccc(CC(=O)Nc2cccc(-c3ccc4nncn4n3)c2)cc1OC | 0 | 25 | 11 | -5 | 2
COc1ccccc1NC(=O)c1ccc(NC(=O)COC(=O)c2cncc(Br)c2)cc1 | 0 | 50* | · | 1 | ·
O=C(NC(=S)Nc1ccccc1O)c1ccc(Cl)cc1Cl | 1 | 47 | 76* | 0 | 57
O=C1CC(c2ccc(S(=O)(=O)NCc3ccccc3)cc2)CN1 (stereo not given) | 0 | 1 | -4 | 5.6* | -7
O=C(c1ccccc1Sc1ccc([N+](=O)[O-])cc1Cl)N1CCOCC1 | 3 | 3 | 26 | 0 | 13
CCCn1c(N)c(C(=O)CSc2nnc(Cc3cccs3)n2C2CC2)c(=O)n(C)c1=O | 1 | 1 | · | 0 | ·
CCCCn1c(N)c(N(CC(C)C)C(=O)CC2CCCC2)c(=O)[nH]c1=O | -5 | 1 | 0 | 0 | -6
COc1ccc(NC(=O)CCc2nnc3ccc(N4CCC(C)CC4)nn23)cc1OC | -1 | 0 | -78 | 0 | -71*
O=C(NC(=S)NCCc1ccccc1)c1ccccc1F | 2 | 74* | 42 | 1 | 25
COc1nc(-c2ccccc2)ncc1S(=O)(=O)c1ccccc1 | 2 | 3 | -6 | 0 | -6
O=c1ccnc(Nc2ccc3c(c2)OCCO3)[nH]1 | 0 | 7 | -32 | · | -37
CC[C@]12c3[nH]c4ccc(Cl)cc4c3CCN1C(=O)[C@@H](CC(=O)NCC13CC4CC(CC(C4)C1)C3)C[C@@H]2C(=O)N1CCN(C(=O)c2ccco2)CC1 | -2 | · | · | -1 | ·
CC(C)C(C(=O)NCC1CCCO1)N(Cc1ccccc1)C(=O)CNS(=O)(=O)c1ccccc1 (stereo not given) | 1 | 9 | 17 | 1 | 6
SMILES | FXN GAA850 act | AHR act | HSF-1 act | NR0B1 inh | HSF1 inh
COc1cc(-c2nc3ccccn3c2NCc2ccccc2)ccc1SC1CCCCC1 | 0 | 69* | 17 | -1 | 7
COc1cc(/C=C2/SC(=S)N(CC(=O)Nc3cccnc3)C2=O)cc(OC)c1OC | 1 | 51* | 6 | -1 | -3
COc1ccc(NC(=O)COC(=O)c2cccn2C)cc1S(=O)(=O)N1CCCCC1 | 0 | 0 | · | -2 | ·
O=C(NCCCN1CCOCC1)/C(=C/c1cccs1)NC(=O)c1ccccc1 | -1 | 0 | 10 | 2 | 2
COc1ccc(CCNC(=O)CN2CCN(Cc3ccccc3F)C2=O)cc1OC | 0 | 0 | -79 | 3 | -74*
CC(C=NNC(=O)C(=O)NN=CC(C)=Cc1ccccc1)=Cc1ccccc1 | 1 | · | · | 4 | ·
CCOC(=O)C1=C(c2ccccc2)NC(=O)NC1c1ccsc1 (stereo not given) | 1 | · | -61 | 1 | -51*
Cc1ccccc1NC(=O)CSc1n[nH]c(-c2ccccn2)n1 | -1 | 3 | 6 | 1 | 9
Cc1c(C(=O)Nc2ccc(S(=O)(=O)Nc3ncccn3)cc2)oc2ccc(F)cc12 | 2 | · | 10 | 1 | 3
O=C(NCCOC(=O)c1c(F)cccc1Cl)c1c(F)cccc1Cl | 2 | · | -6 | 0 | -8
Cc1ccc(C(=O)Nc2cccc(C(F)(F)F)c2)cc1NC(=O)c1c[nH]c2cc(C(F)(F)F)ccc2c1=O | 2 | 58* | · | 1 | ·
Cc1cccc(NC(=O)c2cc3ccccc3oc2=O)c1 | 3 | 4 | 30 | 4.3* | 20
Cc1cc(C)n(-c2ccc(C(=O)N3CCN(S(=O)(=O)c4ccc(OC(F)(F)F)cc4)CC3)cc2)n1 | -1 | · | · | 0 | ·
CNC(=O)C(=O)NCC1OCCN1S(=O)(=O)c1ccc(OC)c(OC)c1 (stereo not given) | 1 | 8 | -10 | 0 | -7
O=[N+]([O-])c1ccc(-c2csc(Nc3ccccc3)[n+]2Cc2ccccc2)cc1 | 2 | 6 | 84* | 1 | 31
CC(C)CC(NS(=O)(=O)c1ccc2c(c1)oc(=O)n2C)C(=O)NC1CCCc2ccccc21 (stereo not given) | 3 | 0 | 62* | 1 | 30
COc1cc(C(=O)Nc2ccc(Oc3ncnc4sc(-c5ccccc5)cc34)cc2)cc(OC)c1OC | 0 | 0 | 13 | 0 | 7
COc1ccc(C2CC(c3ccccc3)=NN2C(=O)CN2CCN(Cc3ccccc3)CC2)cc1 (stereo not given) | 2 | 1 | -6 | 0 | 7
C=C(C(=O)c1ccccc1)C(C)C(=C)C(=O)c1ccccc1 | -13 | -1 | 79* | -3 | 59
CC12COC3(C(=O)Nc4ccc5ccccc5c4)CC1CCC32C (stereo not given) | 7 | 29 | 62* | 2 | 31
COc1ccc(-c2cc(-c3c(O)c(OC)c4occc4c3OC)[nH]n2)cc1 | -1 | 69* | -11 | -1 | -2
NS(=O)(=O)c1ccc(CCNC(=O)c2ccc([N+](=O)[O-])s2)cc1 | 2 | -1 | 94* | -1 | 44
CC1CCN(C(=O)CSc2nnc(Cc3cc(=O)[nH]c(=O)[nH]3)n2-c2ccc(Cl)cc2)CC1 | -2 | 1 | -40 | 5.3* | -24
COCCn1c(C)cc(C(=O)CSc2nc3ccccc3c(=O)[nH]2)c1C | 4 | 20 | 29 | 6.5* | 16
CC(C)Oc1cccc(C2NC(=O)c3ccccc3O2)c1 (stereo not given) | -1 | 7 | 26 | 4.7* | 10
O=C(NCC(=O)N(c1ccccc1)C(C(=O)NC1CCCC1)c1ccncc1)c1ccco1 (stereo not given) | 2 | -1 | -14 | 0 | 0
CN(C)Cc1c(C(=O)N/N=C/CCc2ccccc2)nnn1-c1nonc1N | 0 | -4 | 1 | 1 | -6

Bioassay records: PubChem BioAssay, several laboratories
